Test results from PubChem BioAssay AID463195 (Sanford-Burnham Center for Chemical Genomics, 2010).
About 4,600 (1.4%) of roughly 330,000 compounds were called active. For the sample, actives were picked, then their nearest neighbours and some compounds at random. Unmarked numbers belong to inactive results.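 How the source made its calls: active means inhibition of 40% or more at the single tested concentration; inactive means the rest.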

Experiment: growth inhibitors of isogenic TIM10 control yeast, primary screen, counter-screen for tim10-1 yeast inhibitor project, luminescence, uHTS (AID 463195);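 further: wild-type TIM10 isogenic control strain grown at permissive 25 °C; 0% = DMSO yeast wells and 100% = minimal medium wells without yeast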
Settings: S. cerevisiae TIM10 strain growth, BacTiter-Glo luminescence, 24 h; at 10 µM; active compounds read high

| Compound | inhibition |
| --- | --- |
| COCCCNC(=O)/C(C#N)=C/c1c(N2CCCCCC2)nc2ccccn2c1=O | -2.43% |
| Cc1csc(=O)n1CC(=O)Nc1ccc(S(C)(=O)=O)cc1 | -3.37% |
| CCOC(=O)c1ccc(N2C(=O)CC(N3CCC(C(=O)OCC)CC3)C2=O)cc1 (stereo not given) | 41.3% (active) |
| COc1ccc(C(=O)C[n+]2ccc(N)c(C)c2C)cc1 | -13.7% |
| O=C(CN1CCN(C2CCCCC2)CC1)Nc1ccccc1N1CCCCC1 | 4.11% |
| Cc1cc(C)cc(NC(=S)NCCc2c[nH]c3ccccc23)c1 | 40.6% (active) |
| CCCCNC(=S)N/N=C1\CCCCc2ccccc21 | 48.2% (active) |
| C=CCn1c(C2CC(=O)N(c3ccc(C)cc3)C2)nc2ccccc21 (stereo not given) | 0.772% |
| COc1ccc(S(=O)(=O)N2CCN(C(=O)NC3CCCCC3)CC2)cc1 | -5.18% |
| COc1ccccc1-c1n[nH]c2c1[C@H](C)CC[C@H]2C(C)C | 56% (active) |
| CC(=O)c1ccc(N2CCN(C(=O)c3ccc(Cl)c(S(=O)(=O)NC4CC4)c3)CC2)c(F)c1 | -5.83% |
| COc1cccc(OCC(O)CNC(=O)c2oc3c(C)c(C)ccc3c2C)c1 (stereo not given) | -2.72% |
| O=C1N(c2ccccc2)C(=Nc2ccccc2)SC12CC2 | 13.6% |
| O=C1c2ccccc2C(=O)N1CC1c2ccccc2CCN1S(=O)(=O)c1ccccc1 (stereo not given) | 40.3% (active) |
| O=Cc1c(N2CCN(c3cccc(Cl)c3)CC2)nc2ccccn2c1=O | 40.1% (active) |
| CNC(=O)/C(C#N)=C/c1c(F)cccc1Cl | 59.2% (active) |
| COc1ccc(-c2cn3ccc(C)cc3n2)cc1 | 30.2% |
| S=c1[nH]nc2c3c4c(sc3ncn12)CCCC4 | 29.6% |
| COC(=O)c1ccc(CNC(=O)c2ccc(S(=O)(=O)N3CCCCCC3)cc2)cc1 | -4.47% |
| O=C(Nc1ccncc1)Nc1ccc(F)cc1 | -4.69% |

| Compound | inhibition |
| --- | --- |
| Cc1cccc(NC(=O)CCn2c(=O)oc3ccccc32)c1 | -10% |
| Clc1cccc(-c2nc(NCC3CCCO3)c3ccccc3n2)c1 (stereo not given) | 26.8% |
| CCN(CC)C(=O)COc1coc(CN2CCN(Cc3ccccc3)CC2)cc1=O | 16.8% |
| O=C(Oc1cccc(C(=S)N2CCOCC2)c1)c1cccc(Cl)c1 | 17.1% |
| CC(C)CC(COCc1ccc(Cl)cc1)N1CCN(C(=O)c2ccc(C(F)(F)F)cc2)CCC1=O (stereo not given) | 17.7% |
| C=CCSc1nnc(N2C(=O)C(O)=C(C(=O)c3ccco3)C2c2ccc(F)cc2)s1 (stereo not given) | 1.92% |
| CC(=C/c1ccccc1)/C=N/NC(=O)c1cc(C)oc1C | 9.24% |
| O=C(NCCN1C(=O)S/C(=C\c2cccnc2)C1=O)c1cccc(OC(F)F)c1 | 43.2% (active) |
| Cc1nn(Cc2ccccc2Cl)c(C)c1NC(=O)Cn1nc([N+](=O)[O-])c(Cl)c1C | 2.84% |
| C/C=N/NC(=O)CCCC(=O)N/N=C/C | 19.2% |
| O=C(O)c1cccc(NC(=S)N/N=C/c2c[nH]c3ccccc23)c1 | 11.4% |
| CCN(CC)C(=O)[C@H]1C[C@H](CC(=O)NCC23CC4CC(CC(C4)C2)C3)C(=O)N2CCc3c([nH]c4cc(CCC(=O)N(C)C)ccc34)[C@]12C | 6.94% |
| CCOC(=O)CNC(=O)CSc1nc2cccnc2n1CC | 7.72% |
| Cc1ccc(/C=N/NC(=O)c2cc3ccccc3cc2O)o1 | 16.7% |
| COc1ccc(Cc2nnc(N/N=C/c3ccccc3O)[nH]c2=O)cc1OC | 9.37% |
| CC(NC(=S)Nc1ccccc1)C1COc2ccccc2O1 (stereo not given) | 47.6% (active) |
| S=C(Nc1ccc(Br)cc1)NC1CCN(Cc2ccccc2)CC1 | -24.3% |
| O=C(Cn1nnc2ccccc2c1=O)NCc1ccc(Cl)cc1 | -13.1% |
| Cc1ccc(CNC(=O)c2cccc3c2C(=O)c2ccc(N4CCC(C)CC4)cc2S3(=O)=O)cc1 | 4.75% |
| COC(C[C@H](O)CC(=O)[C@@H](C)OCc1ccccc1)OC | 8.38% |

| Compound | inhibition |
| --- | --- |
| CCn1nc(C)c(CNC(=O)C2CCC(=O)N(Cc3cccc(F)c3)C2)c1C (stereo not given) | -0.612% |
| C/C(=N/NC(=O)c1ccncc1)c1ccc2c(c1)OCO2 | -3.5% |
| Cc1ccc(C(C)C)c(OCc2nnc(SCC(=O)Nc3nccs3)n2C)c1 | -14% |
| O=C(/C=C/Sc1ncn[nH]1)c1ccc(Cl)cc1 | 73.5% (active) |
| CC1=CC=CN2C1=NC(=O)CC2(C)C(=O)N(CC(=O)NC1CCCC1)c1ccccc1C (stereo not given) | -13.9% |
| COc1ccc(-c2cc3n(n2)CCc2nc4ccccc4n2-3)cc1 | 17.5% |
| CCOC(=O)c1c(NC(=O)CNC2CCCc3ccccc32)sc(C(N)=O)c1C (stereo not given) | -2.7% |
| COc1cc2c(cc1NC(=O)COC(=O)/C=C/c1ccccc1)oc1ccccc12 | -21.9% |
| CC(=O)c1c(Nc2ccccc2)sc(C(=O)c2ccccc2)c1C | -7.77% |
| CCN(/N=C/c1ccccc1)c1cc(=O)n(C)c(=O)[nH]1 | 19.2% |
| Nc1cccc(-c2cc(-c3ccccc3)nc(-c3cccc(N)c3)n2)c1 | 44.2% (active) |
| CCOc1ccc(CN2CCN(Cc3c[nH]c4ccccc34)CC2)cc1 | -10.6% |
| O=C(Nc1cccc(S(=O)(=O)N2CCCC2)c1)c1cncc(Br)c1 | 97% (active) |
| O=C(O)CCc1nc2cc(Cl)ccc2n(Cc2ccccc2)c1=O | 21.5% |
| COc1ccc(NC(=S)NCCN2CCC(C)CC2)cc1 | 4.83% |
| C=CCNC(=O)c1ccc2c3n(nc2c1)-c1ccc(C)cc1CO3 | 47% (active) |
| O=C(CNS(=O)(=O)c1ccc(Br)s1)N1CCN(C(=O)c2ccco2)CC1 | -4.25% |
| CC1=NN(C(N)=S)C(=O)C1N=Nc1cc(Cl)ccc1Cl (stereo not given) | 28.1% |
| CC(=O)Nc1ccc(CC#N)cc1 | 12.5% |
| O=C(Nc1cccc(O)c1)c1ccc(C(=O)c2ccccc2)o1 | 30.4% |
